# Calls of active or inactive are those of the source.
# Columns and labels:
# [1] = A549 cell viability effects, profiling panel, calcein-AM fluorescence, 48 h, basal (AID 1162); conditions: higher = more signal
# [2] = adipocyte viability effects, profiling panel, cell-based, 3T3-L1 adipocytes, calcein-AM fluorescence, 48 h, basal (AID 1163); conditions: 3T3-L1 adipocytes viability, higher = more signal
# [3] = HepG2 cell viability effects, profiling panel, calcein-AM fluorescence, 48 h, basal (AID 1164); conditions: higher = more signal
# [4] = MM1S cell viability effects, profiling panel, calcein-AM fluorescence, 48 h, basal (AID 1165); conditions: higher = more signal;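 further: viability of MM1S multiple myeloma cells under basal unstimulated conditions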
# [5] = basal RPMI8226 viability, no added stimulus, profiling panel, cell-based, calcein-AM fluorescence, 48 h, PK04 Diversity Set (AID 1166); conditions: RPMI8226 myeloma viability, higher = more signal;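 further: cells grown under basal conditions without added stimulus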
# [6] = basal HepG2 mitochondrial membrane potential changes, profiling panel, cell-based, JC-1 fluorescence, 24 h, 100 nL compound (AID 1167); conditions: higher = more signal
# [7] = basal 3T3-L1 adipocyte mitochondrial potential changes, profiling panel, cell-based, JC-1 fluorescence, 3T3-L1 adipocytes, 24 h, 100 nL compound (AID 1168); conditions: JC-1 mitochondrial fluorescence, higher = more signal, called active from +8 up or from −8 down
# [8] = basal RPMI8226 mitochondrial membrane potential changes, profiling panel, cell-based, JC-1 fluorescence, 24 h, 100 nL compound (AID 1169); conditions: RPMI8226 myeloma, JC-1 mitochondrial potential fluorescence, higher = more signal
# [9] = basal MM1S mitochondrial membrane potential changes, profiling panel, cell-based, JC-1 fluorescence, 24 h, 100 nL compound (AID 1170); conditions: higher = more signal
# [10] = A549 lung cancer cell viability effects, profiling panel, resazurin fluorescence, 24 h, PK04 Diversity Set (AID 1171); conditions: higher = more signal, called active from +8 up or from −8 down
# Further: test concentration not given here.
SMILES,z-score [1],z-score [2],z-score [3],z-score [4],z-score [5],z-score [6],z-score [7],z-score [8],z-score [9],z-score [10]
CC(C)CON=C1C[C@@H](O)[C@@H](O)[C@@H]2[C@@H]3C(=O)N(Cc4ccc5c(c4)OCO5)C(=O)[C@@H]3CC[C@@H]12,0.606,-0.724,-0.211,0.828,-0.51,0.367,0.115 (inactive),0.492,-1.49,0.471 (inactive)
O=C1C=C[C@@H](O)[C@@H]2[C@@H]3C(=O)N(C4CCCCC4)C(=O)[C@@H]3CC[C@@H]12,-0.0763,0.351,-0.602,-1.88,-2.19,1.23,-0.58 (inactive),-0.733,-1.54,0.269 (inactive)
COC(=O)[C@H](C)NC(=O)CCC1CC(OC(=O)NCc2cccc3ccccc23)CC2(CCCC(COC(=O)NCCCN3CCCC3=O)O2)O1 (stereo not given in full),0.278,-0.172,0.488,0.145,-0.0813,0.24,0.338 (inactive),-0.344,-0.394,0.44 (inactive)
CO[C@H]1COC(=O)[C@H](C)COC(=O)[C@@H](OCc2ccccc2)C=C[C@@H]1C,0.644,0.0582,0.392,0.493,-0.584,0.919,0.308 (inactive),-0.177,1.26,-0.0266 (inactive)
CCc1cc2c(nc1CC)CCN(CCC(C)=NO[C@@H]1O[C@H](COC(C)=O)[C@@H](OC(C)=O)[C@H](OC(C)=O)[C@H]1OC(C)=O)C2,-0.984,0.776,-0.536,-2.58,-1.14,1.7,-0.325 (inactive),-0.0793,0.0201,-0.223 (inactive)
CC(CCC(=O)OC[C@H]1O[C@H](C#Cc2ccccc2)C=C[C@@H]1Oc1ccc(C)cc1)=NOC(C)CN1CCCc2nc(C)c(C)cc21 (stereo not given in full),-0.177,-0.271,0.267,-2.18,-1.39,0.542,-2.38 (inactive),-0.7,-0.74,-0.719 (inactive)
CC(CCN1CCCc2nc(C)c(C)cc21)=NO[C@H](C)c1cn([C@H](CO)Cc2ccccc2)nn1,-0.385,0.849,-0.456,-0.0916,-1.88,0.0197,-2.16 (inactive),0.136,0.859,-0.254 (inactive)
CCOC(=O)[C@H](CC(C)C)NC(=O)CCC1CC(OC(=O)NCCc2ccc(F)cc2)CC2(CCCC(COC(=O)NCCOC)O2)O1 (stereo not given in full),0.0721,-1.02,-0.384,0.695,0.124,-1.21,-0.459 (inactive),0.64,0.441,0.305 (inactive)
COC(=O)[C@H](C)NC(=O)CCC1CC(OC(=O)NCc2ccc3c(c2)OCO3)CC2(CCCC(COC(=O)NCc3ccccc3)O2)O1 (stereo not given in full),3.03,-0.645,0.558,-0.147,1.27,1.33,0.552 (inactive),0.195,-0.882,0.409 (inactive)
COCCNC(=O)OCC1CCCC2(CC(OC(=O)NCc3cccc4ccccc34)CC(CCC(=O)N[C@@H](C)C(=O)OC)O2)O1 (stereo not given in full),1.89,-0.812,0.791,-0.215,-0.886,1.64,-0.0355 (inactive),-0.125,-1.16,1.67 (inactive)
COC(=O)C(C(=O)OC)C1CCCC(=O)C1 (stereo not given),0.219,0.585,-0.526,-0.68,-1.34,-0.108,-0.078 (inactive),0.753,1.15,-1.14 (inactive)
CCOC(=O)[C@H](Cc1ccccc1)NC(=O)CCC1CC(OC(=O)NCCc2ccc(F)cc2)CC2(CCCC(COC(=O)NCCC(C)C)O2)O1 (stereo not given in full),1.28,-0.567,0.368,0.243,-0.364,0.362,0.232 (inactive),-0.353,-0.941,1.87 (inactive)
C[C@@H]1CC[C@H]2C(=O)OC(Cc3ccccc3)CN2[C@H]1c1ccc(Br)cc1 (stereo not given in full),1.47,-1.25,0.556,0.637,-0.66,1.34,-1.43 (inactive),0.558,-0.332,0.472 (inactive)
CCN1C(=O)[C@H]2[C@H]3[C@H](O)[C@H](O)CC(=NO[C@H](C)c4cn([C@@H]5COC[C@H]5O)nn4)[C@@H]3CC[C@H]2C1=O,0.165,-0.736,-0.127,-0.0272,0.215,-0.407,-1.37 (inactive),0.125,-0.11,-0.232 (inactive)
CCN1C(=O)[C@H]2[C@@H]3C(=CC[C@H]2C1=O)C(=O)[C@H]1O[C@H]1[C@H]3O,-0.163,0.634,-0.929,-3.04,-3.9,-2.06,0.772 (inactive),-0.991,-2.82,-1.17 (inactive)
COc1ccc(COC(=O)NN=C2C[C@@H](O)[C@@H](O)[C@@H]3[C@@H]4C(=O)N(C(C)(C)C)C(=O)[C@@H]4CC[C@@H]23)cc1,0.901,0.514,-0.777,0.569,-0.448,-1.08,-1.14 (inactive),-0.379,0.34,0.259 (inactive)

# From PubChem BioAssay
